Test results published in PubChem BioAssay AID2283336 (EPA ToxCast).
Inconclusive results are not listed. Calls of active or inactive are those of the source. Rule for the calls: active = hit-call score of the fitted dose curve at least 0.9, where 1 is the maximum; inconclusive = response in the unintended direction; inactive = score below 0.9.

Target: Kcnn1 (gene 54261) (UniProt P70606)
Assay: NVS_IC_rKCaCh: NovaScreen (NVS) Ion Channel Assay for Potassium Channel, Ca2+ Act., VI (KCaCh)
Method in brief: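 Radioligand binding to rat forebrain membranes, cell-free, read 1 hour after dosing by filter-based scintillation counting. Compounds first run in duplicate at 25 uM, actives then in concentration series; loss of signal vs DMSO indicates displacement.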

Chain of Kcnn1 (gene 54261) (P70606 whole entry, looked up): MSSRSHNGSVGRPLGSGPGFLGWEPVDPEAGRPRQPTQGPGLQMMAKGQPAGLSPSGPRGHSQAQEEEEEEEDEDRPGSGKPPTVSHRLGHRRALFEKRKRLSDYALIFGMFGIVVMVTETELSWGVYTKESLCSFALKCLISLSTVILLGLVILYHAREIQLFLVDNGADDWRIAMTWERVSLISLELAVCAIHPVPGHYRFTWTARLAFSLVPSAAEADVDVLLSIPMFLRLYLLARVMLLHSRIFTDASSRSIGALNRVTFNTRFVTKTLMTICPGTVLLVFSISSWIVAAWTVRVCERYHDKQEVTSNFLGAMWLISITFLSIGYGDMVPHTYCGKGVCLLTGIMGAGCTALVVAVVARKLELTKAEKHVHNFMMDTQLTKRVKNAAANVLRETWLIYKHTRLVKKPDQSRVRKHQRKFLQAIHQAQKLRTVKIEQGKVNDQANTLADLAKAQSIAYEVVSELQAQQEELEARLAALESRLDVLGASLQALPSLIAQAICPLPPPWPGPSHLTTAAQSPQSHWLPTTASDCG

Compound: CN(C)c1ccc(C(=C2C=CC(=[N+](C)C)C=C2)c2ccc(N(C)C)cc2)cc1
- AC50: 16.5 µM (active)
